# Reference: PubChem BioAssay (EPA / NIEHS)
# Inconclusive results are not listed. Active and inactive are the calls of the source. How the source made its calls, unless noted: active means hit-call score of the fitted dose curve at least 0.9, where 1 is the maximum; inactive means score below 0.9.
# Legend:
# [1] = biological target: Paired box protein Pax-6 (Homo sapiens) (UniProt P26367); experiment: ATG_Pax6_CIS: Attagene CIS-FACTORIAL HepG2 Assay for human Paired Box 6 (PAX6) (AID 2282956); conditions: HepG2 CIS-FACTORIAL PAX6 reporter transcription, RNA readout; actives raise or lower the signal
# Method in brief: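 HepG2 cells transiently transfected with multiplexed cis-promoter reporter units (endogenous TF activity) were dosed for 24 h. Reporter mRNA was quantified by RT-PCR, 6-FAM labeling, HpaI digestion and capillary electrophoresis; bidirectional fitting versus DMSO baseline.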
# [2] = ATG_PXRE_CIS: Attagene CIS-FACTORIAL HepG2 Assay for human Pregnane X Receptor Element (PXRE) (AID 2282957); conditions: HepG2 Attagene CIS-FACTORIAL PXRE reporter, mRNA; actives raise or lower the signal
# Method in brief: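 Transfect HepG2 with MRTUs (cis promoter elements); dose chemical, incubate 24 h; isolate RNA, RT with oligo(dT), PCR, 6-FAM label, HpaI cut, CE. Gain/loss fit vs DMSO.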
# [3] = ATG_PPRE_CIS: Attagene CIS-FACTORIAL HepG2 Assay for human Peroxisome Proliferator-activated Response Element (PPRE) (AID 2282958); conditions: HepG2 PPRE cis-element reporter, Attagene transcription factor profiling; actives raise or lower the signal
# Method in brief: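 Multiplexed reporter transcription units under cis-regulatory promoters were transfected into HepG2 cells to capture endogenous factor activity. A 24 h incubation preceded RNA isolation and fluorescent RT-PCR fragment analysis.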
# [4] = ATG_Sox_CIS: Attagene CIS-FACTORIAL HepG2 Assay for human SRY-box transcription factor (SOX) (AID 2282960); conditions: HepG2 Attagene cis-factorial SOX reporter, mRNA; actives raise or lower the signal
# Method in brief: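 After 24 h of chemical treatment, transfected HepG2 reporter cells are lysed for total RNA. Transcript levels come from RT-PCR with labelled primer extension and capillary electrophoresis, analysed bidirectionally versus DMSO.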
# [5] = biological target: Transcription factor Sp1 (Homo sapiens) (UniProt P08047); experiment: ATG_Sp1_CIS: Attagene CIS-FACTORIAL HepG2 Assay for human Specificity Protein 1 (Sp1) (AID 2282961); conditions: HepG2 Sp1 cis-reporter transcription, actives raise or lower the signal
# Method in brief: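 Sp1-driven reporter mRNA, read as capillary electrophoresis fluorescence after RT-PCR, in transiently transfected HepG2 cells dosed for 24 h; signal change in either direction relative to DMSO.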
# [6] = ATG_SREBP_CIS: Attagene CIS-FACTORIAL HepG2 Assay for human Sterol Regulatory Element Binding (SREBP) (AID 2282962); conditions: HepG2 Attagene cis-factorial SREBP reporter, mRNA; actives raise or lower the signal
# Method in brief: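 HepG2 cells transiently transfected with multiplexed cis-element reporter units report endogenous transcription factor activity. After 24 h of chemical exposure, reporter mRNA was quantified by RT-PCR, 6-FAM labelling, HpaI digestion and capillary electrophoresis; bidirectional fits used DMSO as baseline.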
# [7] = biological target: Signal transducer and activator of transcription 3 (Homo sapiens) (UniProt P40763); experiment: ATG_STAT3_CIS: Attagene CIS-FACTORIAL HepG2 Assay for human Signal Transducer and Activator of Transcription 3 (STAT3) (AID 2282963); conditions: HepG2, Attagene cis-factorial STAT3 reporter transcription; actives raise or lower the signal
# Method in brief: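 HepG2 cells transiently transfected with multiple cis-element-driven reporter units report endogenous transcription factor activity. After 24 h compound exposure, reporter mRNA is measured by RT-PCR, 6-FAM labelling, HpaI digestion and capillary electrophoresis. Fitted bidirectionally versus DMSO.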
# [8] = ATG_TA_CIS: Attagene CIS-FACTORIAL HepG2 Assay for human TA Basal Promoter (AID 2282964); conditions: HepG2 Attagene CIS-factorial TA basal promoter reporter; actives raise or lower the signal
# Method in brief: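 Cis-factorial format in HepG2: reporters report endogenous factors, not chimeric Gal4 fusions. After 24 h treatment, reporter transcripts were measured by RT-PCR-capillary electrophoresis fluorescence, analysed bidirectionally versus DMSO.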
# [9] = ATG_TCF_b_cat_CIS: Attagene CIS-FACTORIAL HepG2 Assay for human T-Cell-Factor with beta-catenin (TCF/b-cat) (AID 2282965); conditions: HepG2 TCF/beta-catenin cis-reporter transcription, actives raise or lower the signal
# Method in brief: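 HepG2 cells transiently transfected with cis-promoter-driven multiplexed reporter units; reporter mRNA measured 24 h after dosing by RT-PCR, FAM labelling, HpaI digestion and capillary electrophoresis. Bidirectional fitting relative to DMSO baseline.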
# [10] = ATG_TAL_CIS: Attagene CIS-FACTORIAL HepG2 Assay for human TAL Basal Promoter (AID 2282966); conditions: HepG2 Attagene cis-factorial TAL promoter reporter; actives raise or lower the signal;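 further: background control endpoint measuring basal TAL promoter reporter mRNA not a specific factor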
# Method in brief: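 Fluorescence of labelled reporter cDNA fragments, resolved by capillary electrophoresis, gave the readout. Human HepG2 liver cells carried transiently transfected cis-element reporter units and were treated for 24 hours; activity was fitted bidirectionally against DMSO.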
# [11] = ATG_TGFb_CIS: Attagene CIS-FACTORIAL HepG2 Assay for human Transforming Growth Factor (TGF) (AID 2282967); conditions: HepG2 Attagene CIS TGFb reporter, mRNA transcription; actives raise or lower the signal
# Method in brief: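 Multiplexed cis-reporter HepG2 system, 24 h treatment; mRNA induction read by fluorescence after RT-PCR and CE; DMSO negative control, bidirectional curve fitting.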
# [12] = biological target: Estrogen receptor (Homo sapiens) (UniProt P03372); experiment: ATG_ERa_TRANS: Attagene TRANS-FACTORIAL HepG2 Assay for human Estrogen Receptor alpha (ERa) (AID 2282970; active means hit-call score of the fitted dose curve at least 0.9, where 1 is the maximum); conditions: HepG2 Attagene TRANS ERa GAL4 reporter, mRNA
# Method in brief: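 Human liver HepG2, transient transfection of multiple GAL4-UAS reporter units; TRANS format (exogenous NR-Gal4 chimera). 24 h dosing. Readout: reporter mRNA, RT-PCR, 6-FAM primer extension, HpaI digest, capillary electrophoresis. Positive direction vs DMSO.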
# [13] = biological target: Steroid hormone receptor ERR1 (Homo sapiens) (UniProt P11474); experiment: ATG_ERRa_TRANS: Attagene TRANS-FACTORIAL HepG2 Assay for human Estrogen-Related Receptor alpha (ERRa) (AID 2282971; active means hit-call score of the fitted dose curve at least 0.9, where 1 is the maximum); conditions: HepG2 Attagene TRANS reporter, ERRa transactivation
# Method in brief: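 Reporter transcript induction was quantified by RT-PCR and capillary electrophoresis of FAM-labelled, HpaI-cut products after 24 h treatment of HepG2 cells carrying transiently transfected GAL4-UAS reporter units and an exogenous ERRa-Gal4 fusion; activity scored as increase over DMSO.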
# [14] = biological target: X-box-binding protein 1 (Homo sapiens) (UniProt P17861); experiment: ATG_Xbp1_CIS: Attagene CIS-FACTORIAL HepG2 Assay for human X-box Binding Protein 1 (XBP1) (AID 2282972); conditions: HepG2 XBP1 cis-element reporter, Attagene multiplex; actives raise or lower the signal
# Method in brief: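 HepG2 cells transiently transfected with cis-regulated multiple reporter transcription units; endogenous transcription factor activity measured 24 hours after chemical dosing. Reporter mRNA quantified by RT-PCR, 6-FAM primer extension, HpaI digestion and capillary electrophoresis; bidirectional fitting versus DMSO.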
# [15] = ATG_M_19_TRANS: Attagene TRANS-FACTORIAL HepG2 Assay for M19 Transcription Factor (Internal Marker) (AID 2282974; active means hit-call score of the fitted dose curve at least 0.9, where 1 is the maximum); conditions: HepG2 Attagene TRANS-FACTORIAL M19 internal marker reporter
# Method in brief: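 Measured here: internal-marker reporter transcript from HepG2 cells transfected with MRTUs, harvested at 24 h. cDNA PCR products were 6-FAM labelled by primer extension, cut with HpaI for 2 h at 37 C, and resolved by CE.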
# [16] = ATG_GAL4_TRANS: Attagene TRANS-FACTORIAL HepG2 Assay for GAL4 (Internal Marker) (AID 2282976; active means hit-call score of the fitted dose curve at least 0.9, where 1 is the maximum); conditions: HepG2 Attagene TRANS GAL4 internal marker reporter
# Method in brief: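 First, HepG2 cells were transfected with reporter units under GAL4-UAS control. Next, they were treated with chemical for 24 h. Finally, RNA was reverse-transcribed, PCR-amplified, FAM-labelled and resolved by capillary electrophoresis, with induction scored against DMSO.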
# [17] = ATG_VDRE_CIS: Attagene CIS-FACTORIAL HepG2 Assay for human Vitamin D Receptor Element (VDRE) (AID 2282968); conditions: HepG2 VDRE cis-reporter transcription, actives raise or lower the signal
# Method in brief: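 Transiently transfected HepG2 cells carrying cis-regulated reporter transcription units were exposed for 24 h. Reporter mRNA was measured by RT-PCR with fluorescent labelling and capillary electrophoresis, and fitted in both directions against DMSO.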
# [18] = ATG_RORE_CIS: Attagene CIS-FACTORIAL HepG2 Assay for human RAR-related Orphan Receptor Element (RORE) (AID 2282959); conditions: HepG2 Attagene cis-factorial RORE reporter, mRNA; actives raise or lower the signal
# Method in brief: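 Fluorescence intensity of reporter-specific cDNA fragments, separated by capillary electrophoresis, gives the signal. Source: HepG2 liver cells transiently transfected with cis-element reporters and exposed 24 h; DMSO-normalized bidirectional fit.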
# [19] = biological target: Nuclear receptor subfamily 1 group I member 3 (Homo sapiens) (UniProt Q14994); experiment: ATG_CAR_TRANS: Attagene TRANS-FACTORIAL HepG2 Assay for human Constitutive Androstane Receptor (CAR) (AID 2282969; active means hit-call score of the fitted dose curve at least 0.9, where 1 is the maximum;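 further: activators raise reporter mRNA above DMSO so AC50 marks induction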); conditions: HepG2 Attagene TRANS-FACTORIAL CAR reporter
# Method in brief: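 HepG2 cells transiently transfected with GAL4-UAS reporter units; TRANS format reads activity of exogenous chimeric NR-Gal4 protein. After 24 h dosing, reporter mRNA quantified by RT-PCR, 6-FAM labelling and capillary electrophoresis; gain of signal fitted against DMSO.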
# Chain of Transcription factor Sp1 (Homo sapiens) (P08047 whole entry, looked up): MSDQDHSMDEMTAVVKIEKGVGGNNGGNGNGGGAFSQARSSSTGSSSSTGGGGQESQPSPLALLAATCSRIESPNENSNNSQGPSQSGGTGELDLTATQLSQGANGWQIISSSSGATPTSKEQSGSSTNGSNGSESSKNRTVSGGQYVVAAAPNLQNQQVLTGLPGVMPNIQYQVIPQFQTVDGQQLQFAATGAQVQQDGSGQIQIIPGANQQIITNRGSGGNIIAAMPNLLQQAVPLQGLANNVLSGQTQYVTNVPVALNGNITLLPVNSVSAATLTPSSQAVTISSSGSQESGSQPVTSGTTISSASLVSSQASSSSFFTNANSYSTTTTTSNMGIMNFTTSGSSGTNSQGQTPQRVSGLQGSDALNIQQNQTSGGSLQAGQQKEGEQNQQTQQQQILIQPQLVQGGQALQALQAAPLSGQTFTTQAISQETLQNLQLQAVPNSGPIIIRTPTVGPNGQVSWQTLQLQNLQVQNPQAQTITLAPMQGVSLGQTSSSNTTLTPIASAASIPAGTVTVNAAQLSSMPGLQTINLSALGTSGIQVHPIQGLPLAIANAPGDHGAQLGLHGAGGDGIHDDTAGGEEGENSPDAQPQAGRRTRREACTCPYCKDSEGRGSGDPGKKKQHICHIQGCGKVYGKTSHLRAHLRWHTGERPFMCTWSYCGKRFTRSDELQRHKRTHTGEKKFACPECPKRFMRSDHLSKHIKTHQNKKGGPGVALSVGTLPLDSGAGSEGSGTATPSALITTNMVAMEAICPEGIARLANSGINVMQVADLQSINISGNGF
# Chain of Estrogen receptor (Homo sapiens) (P03372 whole entry, looked up, the tested form may be a part): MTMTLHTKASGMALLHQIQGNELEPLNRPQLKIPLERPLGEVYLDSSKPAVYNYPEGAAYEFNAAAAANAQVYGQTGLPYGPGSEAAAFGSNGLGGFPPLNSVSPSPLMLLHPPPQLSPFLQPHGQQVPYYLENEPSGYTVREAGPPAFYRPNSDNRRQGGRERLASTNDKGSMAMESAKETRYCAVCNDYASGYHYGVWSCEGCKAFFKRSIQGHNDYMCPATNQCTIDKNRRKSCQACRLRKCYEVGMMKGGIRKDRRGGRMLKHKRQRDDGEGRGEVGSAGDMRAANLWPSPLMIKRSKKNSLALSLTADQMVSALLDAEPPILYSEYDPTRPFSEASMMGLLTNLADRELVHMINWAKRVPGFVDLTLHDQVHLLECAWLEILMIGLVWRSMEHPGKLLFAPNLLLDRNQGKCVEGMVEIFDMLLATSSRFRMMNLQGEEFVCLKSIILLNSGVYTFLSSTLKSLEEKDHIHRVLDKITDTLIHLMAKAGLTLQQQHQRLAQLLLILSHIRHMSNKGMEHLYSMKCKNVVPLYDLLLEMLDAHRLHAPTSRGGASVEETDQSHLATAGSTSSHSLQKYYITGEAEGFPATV
# Chain of X-box-binding protein 1 (Homo sapiens) (P17861 whole entry, looked up): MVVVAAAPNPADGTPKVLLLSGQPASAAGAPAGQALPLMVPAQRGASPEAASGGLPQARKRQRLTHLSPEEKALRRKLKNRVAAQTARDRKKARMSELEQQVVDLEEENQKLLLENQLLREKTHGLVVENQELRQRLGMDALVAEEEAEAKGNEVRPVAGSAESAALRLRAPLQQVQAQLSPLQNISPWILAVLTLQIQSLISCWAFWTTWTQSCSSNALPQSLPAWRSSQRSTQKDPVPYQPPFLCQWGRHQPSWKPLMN
# Chain of Signal transducer and activator of transcription 3 (Homo sapiens) (P40763 whole entry, looked up): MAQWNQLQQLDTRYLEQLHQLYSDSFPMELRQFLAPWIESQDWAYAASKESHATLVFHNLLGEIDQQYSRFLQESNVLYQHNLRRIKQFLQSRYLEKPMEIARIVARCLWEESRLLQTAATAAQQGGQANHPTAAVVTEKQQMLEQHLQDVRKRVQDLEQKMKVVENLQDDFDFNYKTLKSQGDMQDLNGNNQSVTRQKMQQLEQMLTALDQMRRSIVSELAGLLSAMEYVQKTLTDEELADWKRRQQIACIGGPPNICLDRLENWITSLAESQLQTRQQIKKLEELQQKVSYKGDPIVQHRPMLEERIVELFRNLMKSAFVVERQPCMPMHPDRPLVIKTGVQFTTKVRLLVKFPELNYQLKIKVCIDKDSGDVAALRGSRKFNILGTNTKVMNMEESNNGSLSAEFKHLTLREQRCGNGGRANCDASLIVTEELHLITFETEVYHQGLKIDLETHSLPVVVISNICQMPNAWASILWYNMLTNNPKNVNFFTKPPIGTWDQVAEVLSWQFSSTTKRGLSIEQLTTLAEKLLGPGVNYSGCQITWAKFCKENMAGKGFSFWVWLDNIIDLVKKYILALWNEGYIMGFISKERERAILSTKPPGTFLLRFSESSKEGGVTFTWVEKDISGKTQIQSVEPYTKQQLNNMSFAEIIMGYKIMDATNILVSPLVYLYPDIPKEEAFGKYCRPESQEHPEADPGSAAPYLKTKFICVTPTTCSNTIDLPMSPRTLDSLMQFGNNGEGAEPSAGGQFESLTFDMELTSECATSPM
# Chain of Paired box protein Pax-6 (Homo sapiens) (P26367 whole entry, looked up): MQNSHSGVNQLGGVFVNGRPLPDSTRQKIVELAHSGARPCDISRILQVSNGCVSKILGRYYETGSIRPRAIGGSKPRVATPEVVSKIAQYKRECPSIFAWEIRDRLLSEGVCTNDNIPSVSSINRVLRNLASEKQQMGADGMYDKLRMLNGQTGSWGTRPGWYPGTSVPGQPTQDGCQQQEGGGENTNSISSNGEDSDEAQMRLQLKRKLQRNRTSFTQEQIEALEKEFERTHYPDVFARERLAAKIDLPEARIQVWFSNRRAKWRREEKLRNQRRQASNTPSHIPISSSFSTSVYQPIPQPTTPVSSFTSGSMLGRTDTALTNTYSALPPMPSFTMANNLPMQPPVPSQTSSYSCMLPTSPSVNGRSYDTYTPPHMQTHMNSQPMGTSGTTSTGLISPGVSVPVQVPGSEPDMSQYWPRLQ
# Chain of Nuclear receptor subfamily 1 group I member 3 (Homo sapiens) (Q14994 whole entry, looked up, the tested form may be a part): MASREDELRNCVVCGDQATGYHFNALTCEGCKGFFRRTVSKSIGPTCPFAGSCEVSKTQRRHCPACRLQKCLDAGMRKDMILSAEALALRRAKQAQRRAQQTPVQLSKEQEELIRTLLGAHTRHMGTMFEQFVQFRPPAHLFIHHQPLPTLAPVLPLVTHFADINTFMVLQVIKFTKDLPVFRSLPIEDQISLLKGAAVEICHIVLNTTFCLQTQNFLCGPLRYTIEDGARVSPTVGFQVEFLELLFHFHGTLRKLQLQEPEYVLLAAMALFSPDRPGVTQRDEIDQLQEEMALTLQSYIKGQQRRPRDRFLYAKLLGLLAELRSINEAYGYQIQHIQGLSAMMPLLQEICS
# Chain of Steroid hormone receptor ERR1 (Homo sapiens) (P11474 whole entry, looked up, the tested form may be a part): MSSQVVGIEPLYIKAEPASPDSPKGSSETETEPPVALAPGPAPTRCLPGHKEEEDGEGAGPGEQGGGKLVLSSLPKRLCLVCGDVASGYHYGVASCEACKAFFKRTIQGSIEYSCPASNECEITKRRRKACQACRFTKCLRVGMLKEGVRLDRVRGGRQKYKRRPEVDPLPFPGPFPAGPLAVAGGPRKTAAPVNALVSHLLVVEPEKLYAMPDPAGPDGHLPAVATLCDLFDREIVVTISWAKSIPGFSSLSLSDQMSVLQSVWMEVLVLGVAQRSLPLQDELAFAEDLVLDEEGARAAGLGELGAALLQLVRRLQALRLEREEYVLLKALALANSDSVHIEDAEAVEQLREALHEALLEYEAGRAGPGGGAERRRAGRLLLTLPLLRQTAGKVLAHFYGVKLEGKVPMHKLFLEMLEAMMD
smiles,measurement,setting,value
O=C1CC2CC1C1CCCC21 (centres undefined),outcome,[1],inactive
same,AC50,[2],40.8 µM (active)
same,outcome,[3],inactive
same,outcome,[4],inactive
same,outcome,[5],inactive
same,outcome,[6],inactive
same,outcome,[7],inactive
same,outcome,[8],inactive
same,outcome,[9],inactive
same,outcome,[10],inactive
same,outcome,[11],inactive
same,outcome,[12],inactive
same,outcome,[13],inactive
same,outcome,[14],inactive
same,outcome,[15],inactive
same,outcome,[16],inactive
CC(=O)OCC(C)OC(C)=O (centres undefined),outcome,[1],inactive
same,outcome,[2],inactive
same,outcome,[3],inactive
same,outcome,[4],inactive
same,outcome,[5],inactive
same,outcome,[6],inactive
same,outcome,[7],inactive
same,outcome,[8],inactive
same,outcome,[9],inactive
same,outcome,[10],inactive
same,outcome,[11],inactive
same,outcome,[17],inactive
same,outcome,[14],inactive
same,outcome,[15],inactive
CC(C)(C)C1CCCCC1=O (centres undefined),outcome,[1],inactive
same,AC50,[2],76.6 µM (active)
same,outcome,[18],inactive
same,outcome,[4],inactive
same,outcome,[5],inactive
same,outcome,[6],inactive
same,outcome,[7],inactive
same,outcome,[8],inactive
same,outcome,[9],inactive
same,outcome,[10],inactive
same,outcome,[11],inactive
same,outcome,[12],inactive
same,outcome,[14],inactive
same,outcome,[16],inactive
OCCCS,outcome,[1],inactive
same,outcome,[2],inactive
same,outcome,[18],inactive
same,outcome,[4],inactive
same,outcome,[5],inactive
same,outcome,[6],inactive
same,outcome,[7],inactive
same,outcome,[9],inactive
same,outcome,[10],inactive
same,outcome,[11],inactive
same,outcome,[17],inactive
same,outcome,[14],inactive
same,outcome,[15],inactive
same,outcome,[16],inactive
CC(=O)CC(N)=O,outcome,[1],inactive
same,AC50,[2],0.0836 µM (active)
same,outcome,[18],inactive
same,outcome,[4],inactive
same,outcome,[5],inactive
same,outcome,[6],inactive
same,outcome,[7],inactive
same,outcome,[8],inactive
same,outcome,[9],inactive
same,outcome,[10],inactive
same,outcome,[11],inactive
same,outcome,[17],inactive
same,outcome,[14],inactive
same,outcome,[15],inactive
same,outcome,[16],inactive
O=c1c2ccccc2oc2ccccc12,outcome,[1],inactive
same,AC50,[2],27.1 µM (active)
same,outcome,[18],inactive
same,outcome,[4],inactive
same,outcome,[5],inactive
same,outcome,[6],inactive
same,outcome,[7],inactive
same,outcome,[9],inactive
same,outcome,[10],inactive
same,outcome,[17],inactive
same,outcome,[19],inactive
same,AC50,[12],27.8 µM (active)
same,outcome,[14],inactive
same,outcome,[15],inactive
same,outcome,[16],inactive
CCN(CC)c1ccc(C(=O)c2ccccc2C(=O)O)c(O)c1,outcome,[1],inactive
same,AC50,[2],1.09 µM (active)
same,outcome,[18],inactive
same,outcome,[4],inactive
same,outcome,[5],inactive
same,outcome,[6],inactive
same,outcome,[7],inactive
same,outcome,[8],inactive
same,outcome,[9],inactive
same,outcome,[10],inactive
same,AC50,[17],1.7 µM (active)
same,outcome,[12],inactive
same,outcome,[14],inactive
CC(=O)Nc1nnc(S(N)(=O)=O)s1,outcome,[1],inactive
same,outcome,[2],inactive
same,outcome,[18],inactive
same,outcome,[4],inactive
same,outcome,[5],inactive
same,outcome,[6],inactive
same,outcome,[7],inactive
same,outcome,[8],inactive
same,outcome,[9],inactive
same,outcome,[10],inactive
same,outcome,[11],inactive
same,outcome,[19],inactive
same,outcome,[12],inactive
same,outcome,[14],inactive
same,outcome,[16],inactive
SCCc1cnccn1,outcome,[1],inactive
same,AC50,[2],78.1 µM (active)
same,outcome,[18],inactive
same,outcome,[4],inactive
same,outcome,[5],inactive
same,outcome,[6],inactive
same,outcome,[7],inactive
same,outcome,[8],inactive
same,outcome,[9],inactive
same,AC50,[10],100 µM (active)
same,outcome,[11],inactive
same,outcome,[14],inactive
same,outcome,[16],inactive
